In PubChem BioAssay (NCATS):
Records with an inconclusive call do not appear. Entries that show only a call come without a potency. Calls of active or inactive are those of the source. Calls come from the whole dose curve; as a rule, active = well fitted curve in the direction sought with a large enough effect; inconclusive = small, poorly fitted or top-dose-only effect, or another doubt; inactive = no such curve, though single readings can be large; an effect the other way counts as inactive or inconclusive.

molecular target: Guanine nucleotide-binding protein G(i) subunit alpha-1 (Homo sapiens) (UniProt P63096); test: qHTS Assay for Inhibitors of RGS12 GoLoco Motif Activity (Green Fluorophore) (AID 879); details: Galphai1/FITC-RGS12 GoLoco peptide, fluorescence polarization; series mostly up to 57.1 µM; note: potency is the fitted concentration of half-maximal effect
Sequence (P63096 whole entry, looked up): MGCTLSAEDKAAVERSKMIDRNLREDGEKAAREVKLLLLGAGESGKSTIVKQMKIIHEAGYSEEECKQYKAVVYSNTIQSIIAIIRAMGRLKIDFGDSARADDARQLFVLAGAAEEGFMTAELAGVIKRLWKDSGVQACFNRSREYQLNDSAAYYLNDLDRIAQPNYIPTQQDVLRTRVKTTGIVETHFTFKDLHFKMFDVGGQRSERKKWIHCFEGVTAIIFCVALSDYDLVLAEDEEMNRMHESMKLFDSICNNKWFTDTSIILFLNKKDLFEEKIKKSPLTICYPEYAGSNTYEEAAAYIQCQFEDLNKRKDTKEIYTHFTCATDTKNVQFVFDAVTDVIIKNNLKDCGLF
Method in brief: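 Fluorescence polarization assay: 50 nM Gαi1 with 10 nM FITC-labeled RGS12 GoLoco peptide in 10 mM Tris pH 7.5, 150 mM NaCl, 0.1 mM GDP, 0.05% NP40, 10 min at room temperature with compound.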

| Structure (SMILES) | Potency |
| --- | --- |
| CCOC(=O)Nc1ccc(NCc2ccc(F)cc2)nc1N | inactive |
| CC[N+](CC)(CC)CCOc1cccc(OCC[N+](CC)(CC)CC)c1OCC[N+](CC)(CC)CC | inactive |
| CCCCc1oc2ccccc2c1C(=O)c1cc(I)c(OCCN(CC)CC)c(I)c1 | inactive |
| Cc1cnc(C(=O)NCCc2ccc(S(=O)(=O)NC(=O)NC3CCCCC3)cc2)cn1 | inactive |
| Cc1ccc(C(=O)Nc2ccc(S(=O)(=O)O)c3cc(S(=O)(=O)O)cc(S(=O)(=O)O)c23)cc1NC(=O)c1cccc(NC(=O)Nc2cccc(C(=O)Nc3cc(C(=O)Nc4ccc(S(=O)(=O)O)c5cc(S(=O)(=O)O)cc(S(=O)(=O)O)c45)ccc3C)c2)c1 | inactive |
| CN1CCC(=C2c3ccccc3C=Cc3ccccc32)CC1 | inactive |
| CN1CCN(CCCN2c3ccccc3Sc3ccc(Cl)cc32)CC1 | inactive |
| CN(C)CCOC(c1ccccc1)c1ccccc1 | inactive |
| Nc1nc2c(ncn2COC(CO)CO)c(=O)[nH]1 | inactive |
| OCCN(CCO)c1nc(N2CCCCC2)c2nc(N(CCO)CCO)nc(N3CCCCC3)c2n1 | 10 µM (active) |
| CN(C)C(=O)C(CCN1CCC(O)(c2ccc(Cl)cc2)CC1)(c1ccccc1)c1ccccc1 | inactive |
| CNCCCC12CCC(c3ccccc31)c1ccccc12 | inactive |

molecular target: Cytochrome P450 3A4 (Homo sapiens) (UniProt P08684); test: qHTS Assay for Inhibitors and Substrates of Cytochrome P450 3A4 (AID 884); details: recombinant CYP3A4, Luciferin-PPXE luminescence; series mostly up to 57.1 µM; note: nearly all actives have a fitted effect of over 50% in size
Sequence (P08684 whole entry, looked up): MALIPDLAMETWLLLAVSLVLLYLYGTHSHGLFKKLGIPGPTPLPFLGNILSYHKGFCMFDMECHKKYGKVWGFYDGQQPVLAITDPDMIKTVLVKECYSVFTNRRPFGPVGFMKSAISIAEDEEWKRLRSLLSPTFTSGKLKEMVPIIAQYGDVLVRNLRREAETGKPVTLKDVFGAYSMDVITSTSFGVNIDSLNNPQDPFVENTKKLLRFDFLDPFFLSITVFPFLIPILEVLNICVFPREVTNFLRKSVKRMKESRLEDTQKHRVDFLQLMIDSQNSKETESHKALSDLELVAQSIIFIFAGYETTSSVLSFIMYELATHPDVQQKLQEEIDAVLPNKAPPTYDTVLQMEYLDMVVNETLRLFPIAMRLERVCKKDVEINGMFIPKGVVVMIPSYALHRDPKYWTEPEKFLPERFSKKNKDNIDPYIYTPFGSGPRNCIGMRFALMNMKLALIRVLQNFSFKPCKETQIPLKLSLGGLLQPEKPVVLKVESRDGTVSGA
Method in brief: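 20 nM human CYP3A4 with 25 uM Luciferin-PPXE (at KM) in 200 mM KPO4, preincubated 10 min with compound; NADPH regeneration started a 60 min RT reaction. Luciferin detected by luminescence, normalized to 57 uM ketoconazole as full inhibition.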

| Structure (SMILES) | outcome |
| --- | --- |
| CCC1(C)CC(=O)NC1=O (stereo not drawn) | inactive |
| CC12CC3CC(C)(C1)CC(N)(C3)C2 | inactive |
| CC[C@@]1(O)C(=O)OCc2c1cc1n(c2=O)Cc2cc3c(CN(C)C)c(O)ccc3nc2-1 | inactive |
| COc1cc2nc(N3CCN(C(=O)c4ccco4)CC3)nc(N)c2cc1OC | inactive |
| CC(=O)OCC(CCn1cnc2cnc(N)nc21)COC(C)=O | inactive |
| COc1cc2nc(N(C)CCCNC(=O)C3CCCO3)nc(N)c2cc1OC (stereo not drawn) | inactive |
| CCOC(=O)c1ncn2c1CN(C)C(=O)c1cc(F)ccc1-2 | inactive |
| CCN1CCCC1CNC(=O)c1cc(S(=O)(=O)CC)c(N)cc1OC (stereo not drawn) | inactive |

system: not listed separately; test: Confirmation and Secondary Assay for Modulators of Hemoglobin Beta Chain Splicing at IVS2 654 locus (AID 910); details: HeLa EGFP-654 splicing reporter, GFP fluorescence, 48 h; series mostly up to 46.1 µM;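 note: HeLa cells stably carrying EGFP split by mutant beta-globin IVS2-654 intron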;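 note: potency is the fitted concentration of half-maximal effect; potency of activators that raise GFP signal by restoring correct splicing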
Method in brief: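 HeLa cells stably expressing EGFP interrupted by β-globin IVS2-654 intron, seeded overnight in Opti-MEM/2% FCS, then treated 2 days at 37 °C. Restored splicing read as total peak GFP intensity per well by laser scanning cytometry (488 nm excitation, 500–520 nm emission); 500 nM antisense PNA as control.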

| Structure (SMILES) | Potency |
| --- | --- |
| COc1ccccc1OCCNCC(O)COc1cccc2[nH]c3ccccc3c12 (stereo not drawn) | inactive |
| CC[C@@]1(O)C(=O)OCc2c1cc1n(c2=O)Cc2cc3c(CN(C)C)c(O)ccc3nc2-1 | 12.6 µM (active) |
| CC1COc2c(N3CCN(C)CC3)c(F)cc3c(=O)c(C(=O)O)cn1c23 (stereo not drawn) | inactive |
| CN1CCN2c3ccccc3Cc3ccccc3C2C1 (stereo not drawn) | inactive |

system: not listed separately; test: qHTS Assay for Identification of Small Molecule Agonists for Thrombopoietin (TPO) Signaling Pathway (AID 917); details: TPO signaling pathway reporter cells, agonist qHTS, stimulated with TPO at its EC50; series mostly up to 38.5 µM
Method in brief: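 We measured Glycoprotein IIb promoter–luciferase output in IL-3-starved Ba/F3 murine cells expressing the human TPO receptor after 24 hrs at 37 C with compounds and 26 pM TPO.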

| Structure (SMILES) | Potency |
| --- | --- |
| CCOC(=O)Nc1ccc(NCc2ccc(F)cc2)nc1N | inactive |
| CC[N+](CC)(CC)CCOc1cccc(OCC[N+](CC)(CC)CC)c1OCC[N+](CC)(CC)CC | inactive |
| Cc1cnc(C(=O)NCCc2ccc(S(=O)(=O)NC(=O)NC3CCCCC3)cc2)cn1 | inactive |
| CN1CCC(=C2c3ccccc3C=Cc3ccccc32)CC1 | inactive |
| Nc1nc2c(ncn2COC(CO)CO)c(=O)[nH]1 | inactive |
| CCOC(=O)c1ncn2c1CN(C)C(=O)c1cc(F)ccc1-2 | inactive |

system: not listed separately; test: Confirmation and Secondary Assay for Modulators of Hemoglobin Beta Chain Splicing at IVS2 705 locus (AID 930); details: HeLa EGFP-705 splicing reporter, GFP fluorescence, 48 h; series mostly up to 46.1 µM;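 note: HeLa cells stably expressing the EGFP-705 splicing reporter; GFP fluorescence per well restored by corrected splicing of the IVS2-705 intron in EGFP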
Method in brief: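 Stable HeLa line with EGFP disrupted by mutant beta-globin intron 2 (705). Overnight attachment, then 2 days of compound at 37C, 5% CO2. Signal: peak GFP intensity summed over objects 5-250 µm.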

| Structure (SMILES) | outcome |
| --- | --- |
| CN(C)C(=N)N=C(N)N | inactive |
| CC(C(=O)O)c1cccc(C(=O)c2ccccc2)c1 (stereo not drawn) | inactive |
| CCCNCC(O)COc1ccccc1C(=O)CCc1ccccc1 (stereo not drawn) | inactive |
| COc1ccccc1OCCNCC(O)COc1cccc2[nH]c3ccccc3c12 (stereo not drawn) | inactive |
| CCC1(C)CC(=O)NC1=O (stereo not drawn) | inactive |
| COc1ccccc1OCC(O)CN1CCN(CC(=O)Nc2c(C)cccc2C)CC1 (stereo not drawn) | inactive |
| CC12CC3CC(C)(C1)CC(N)(C3)C2 | inactive |
| CC[C@@]1(O)C(=O)OCc2c1cc1n(c2=O)Cc2cc3c(CN(C)C)c(O)ccc3nc2-1 | inactive |
| CCCCc1oc2ccccc2c1C(=O)c1cc(I)c(OCCN(CC)CC)c(I)c1 | inactive |
| Cc1ccc(C(=O)Nc2ccc(S(=O)(=O)O)c3cc(S(=O)(=O)O)cc(S(=O)(=O)O)c23)cc1NC(=O)c1cccc(NC(=O)Nc2cccc(C(=O)Nc3cc(C(=O)Nc4ccc(S(=O)(=O)O)c5cc(S(=O)(=O)O)cc(S(=O)(=O)O)c45)ccc3C)c2)c1 | inactive |
| CC(=O)OCC(CCn1cnc2cnc(N)nc21)COC(C)=O | inactive |
| COc1cc2nc(N(C)CCCNC(=O)C3CCCO3)nc(N)c2cc1OC (stereo not drawn) | inactive |
| CN1CCN(CCCN2c3ccccc3Sc3ccc(Cl)cc32)CC1 | inactive |
| CN(C)CCOC(c1ccccc1)c1ccccc1 | inactive |
| NC(CO)C(=O)NNCc1ccc(O)c(O)c1O (stereo not drawn) | inactive |
| OCCN(CCO)c1nc(N2CCCCC2)c2nc(N(CCO)CCO)nc(N3CCCCC3)c2n1 | inactive |
| CN(C)C(=O)C(CCN1CCC(O)(c2ccc(Cl)cc2)CC1)(c1ccccc1)c1ccccc1 | inactive |
| CC1COc2c(N3CCN(C)CC3)c(F)cc3c(=O)c(C(=O)O)cn1c23 (stereo not drawn) | inactive |
| CNCCCC12CCC(c3ccccc31)c1ccccc12 | inactive |
| CN1CCN2c3ccccc3Cc3ccccc3C2C1 (stereo not drawn) | inactive |

molecular target: Muscarinic acetylcholine receptor M1 (Rattus norvegicus) (UniProt P08482); test: qHTS Assay for Antagonists of Acetylcholine Muscarinic M1 Receptor: Measurement of IP-One Response (AID 944); details: CHO-M1 cells, IP-One HTRF, antagonist mode; series mostly up to 46.1 µM; note: nearly all actives have a fitted effect of over 75% in size
Sequence (P08482 whole entry, looked up): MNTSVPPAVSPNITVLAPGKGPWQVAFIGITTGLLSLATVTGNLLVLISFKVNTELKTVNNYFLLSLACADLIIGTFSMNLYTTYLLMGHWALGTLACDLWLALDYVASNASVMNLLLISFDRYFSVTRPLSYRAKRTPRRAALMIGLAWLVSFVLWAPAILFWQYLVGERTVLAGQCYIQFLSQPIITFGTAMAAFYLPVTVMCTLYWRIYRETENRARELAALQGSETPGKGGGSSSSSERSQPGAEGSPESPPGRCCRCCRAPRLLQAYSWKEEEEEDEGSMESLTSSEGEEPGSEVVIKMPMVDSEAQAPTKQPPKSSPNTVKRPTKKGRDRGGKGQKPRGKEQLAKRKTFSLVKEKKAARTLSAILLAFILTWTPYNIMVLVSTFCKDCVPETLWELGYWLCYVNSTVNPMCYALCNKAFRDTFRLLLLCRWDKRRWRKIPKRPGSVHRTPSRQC
Method in brief: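 Steps: plate transfected CHO-M1 cells overnight; add test compound, 10 min; add carbachol (200 nM, EC80) in stimulation buffer with LiCl; incubate 30 min; add labelled IP1 tracer and anti-IP1 antibody in lysis buffer; read HTRF after 10 min.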

| Structure (SMILES) | Potency |
| --- | --- |
| CCOC(=O)Nc1ccc(NCc2ccc(F)cc2)nc1N | inactive |
| CCCCc1oc2ccccc2c1C(=O)c1cc(I)c(OCCN(CC)CC)c(I)c1 | inactive |
| Cc1ccc(C(=O)Nc2ccc(S(=O)(=O)O)c3cc(S(=O)(=O)O)cc(S(=O)(=O)O)c23)cc1NC(=O)c1cccc(NC(=O)Nc2cccc(C(=O)Nc3cc(C(=O)Nc4ccc(S(=O)(=O)O)c5cc(S(=O)(=O)O)cc(S(=O)(=O)O)c45)ccc3C)c2)c1 | inactive |
